{
  "source": "the OligoGym collection",
  "data": [
    {"target": "F2R", "assay": "pooled miR-30 sensor sort-seq; sequence = guide strand", "details": "shRNA", "values": [
      {"sequence": "TTCAGGGCTAAACTCTACCAAC", "sensor-assay potency score (higher = more potent)": -1.3},
      {"sequence": "TTTCTGGCCAATCTGTGTCTGA", "sensor-assay potency score (higher = more potent)": -0.414},
      {"sequence": "TAATAGCTGATCTTAAAGGGGA", "sensor-assay potency score (higher = more potent)": -0.239},
      {"sequence": "TAGTACTAAGTCTTACCTCTTA", "sensor-assay potency score (higher = more potent)": -0.241},
      {"sequence": "TAGGATATCACATTCTGCTTTG", "sensor-assay potency score (higher = more potent)": -0.448},
      {"sequence": "TAACACCGTCATCTCGTCCTGT", "sensor-assay potency score (higher = more potent)": -0.174},
      {"sequence": "TACACCACAGCCAGAAACCGGT", "sensor-assay potency score (higher = more potent)": -0.606},
      {"sequence": "TTGGCTTATGTGTACAGTGTGT", "sensor-assay potency score (higher = more potent)": -0.314},
      {"sequence": "TACACATACATCACACTCTATG", "sensor-assay potency score (higher = more potent)": -1.1},
      {"sequence": "ACAAACAGCACATCTGCCGTGG", "sensor-assay potency score (higher = more potent)": -0.289},
      {"sequence": "TTATTGATGGAGACTAATCTGT", "sensor-assay potency score (higher = more potent)": -0.475},
      {"sequence": "TTTCAGGATGAACACAACGATG", "sensor-assay potency score (higher = more potent)": -1.75}
    ]},
    {"target": "FABP1", "assay": "pooled miR-30 sensor sort-seq; sequence = guide strand", "details": "shRNA", "values": [
      {"sequence": "TTGTCTCCAGCTCACATTCCTC", "sensor-assay potency score (higher = more potent)": -1.37},
      {"sequence": "TGAACTTGAAGTGCTTCCCATT", "sensor-assay potency score (higher = more potent)": -0.823},
      {"sequence": "TCCAACTGAACCACTGTCTTGA", "sensor-assay potency score (higher = more potent)": -0.148},
      {"sequence": "AACCACTGTCTTGACTTTCTCC", "sensor-assay potency score (higher = more potent)": -0.372},
      {"sequence": "TCTTGAAGACAATGTCACCCAA", "sensor-assay potency score (higher = more potent)": 0.0461},
      {"sequence": "TTGAGTTCGGTCACAGACTTGA", "sensor-assay potency score (higher = more potent)": -0.0189},
      {"sequence": "ACTGTCTTGACTTTCTCCCCTG", "sensor-assay potency score (higher = more potent)": -0.45},
      {"sequence": "TTTTGGATCACTTTGGACCCAG", "sensor-assay potency score (higher = more potent)": -0.408},
      {"sequence": "TATTGTCACCTTCCAACTGAAC", "sensor-assay potency score (higher = more potent)": -1.49},
      {"sequence": "TTATTGTCACCTTCCAACTGAA", "sensor-assay potency score (higher = more potent)": -0.686},
      {"sequence": "TCGTTTTGGATCACTTTGGACC", "sensor-assay potency score (higher = more potent)": -1.43},
      {"sequence": "TTTTGAAAGTTGTCACCAGTTT", "sensor-assay potency score (higher = more potent)": -0.569},
      {"sequence": "TTCCGGCAGACCGATTGCCTTC", "sensor-assay potency score (higher = more potent)": -1.36},
      {"sequence": "TTTCCTGGCTCTGCAGTTGGTA", "sensor-assay potency score (higher = more potent)": -0.913},
      {"sequence": "TTTGGATCACTTTGGACCCAGC", "sensor-assay potency score (higher = more potent)": -1.41},
      {"sequence": "TTCCTGGCTCTGCAGTTGGTAC", "sensor-assay potency score (higher = more potent)": -1.83},
      {"sequence": "TTCCAACTGAACCACTGTCTTG", "sensor-assay potency score (higher = more potent)": -1.23},
      {"sequence": "ATTCTCTTGAAGACAATGTCAC", "sensor-assay potency score (higher = more potent)": -0.0218},
      {"sequence": "TTGAAGACAATGTCACCCAATG", "sensor-assay potency score (higher = more potent)": -1.17},
      {"sequence": "TTTGAAAGTTGTCACCAGTTTA", "sensor-assay potency score (higher = more potent)": -0.997},
      {"sequence": "TGAACCACTGTCTTGACTTTCT", "sensor-assay potency score (higher = more potent)": -0.394},
      {"sequence": "TTTTTGAAAGTTGTCACCAGTT", "sensor-assay potency score (higher = more potent)": -0.333},
      {"sequence": "TTTATTGTCACCTTCCAACTGA", "sensor-assay potency score (higher = more potent)": 0.758}
    ]},
    {"target": "FABP9", "assay": "pooled miR-30 sensor sort-seq; sequence = guide strand", "details": "shRNA", "values": [
      {"sequence": "TTTACTTTCCGGTTGTCTGCTG", "sensor-assay potency score (higher = more potent)": 0.767},
      {"sequence": "AACACTAATAGTTACTGTCGGT", "sensor-assay potency score (higher = more potent)": -0.48},
      {"sequence": "TTACTTTCCGGTTGTCTGCTGT", "sensor-assay potency score (higher = more potent)": -0.00906},
      {"sequence": "TTTTGGACGTGAATCATTGAGC", "sensor-assay potency score (higher = more potent)": -0.43},
      {"sequence": "TTTCTTTTGATTGTTGTCTCTT", "sensor-assay potency score (higher = more potent)": 0.171}
    ]}
  ]
}
